Screening data deposited in PubChem by several laboratories.
PHOSPHO1 block: inhibitors of human PHOSPHO1 phosphatase; recombinant PHOSPHO1, absorbance phosphatase assay; inhibition, % at 13.3 µM; 290,000 tested, 1.1% active; AID 1565; in the data active = inhibition above about 60%
Target sequence (Q8TCT1 whole entry, looked up): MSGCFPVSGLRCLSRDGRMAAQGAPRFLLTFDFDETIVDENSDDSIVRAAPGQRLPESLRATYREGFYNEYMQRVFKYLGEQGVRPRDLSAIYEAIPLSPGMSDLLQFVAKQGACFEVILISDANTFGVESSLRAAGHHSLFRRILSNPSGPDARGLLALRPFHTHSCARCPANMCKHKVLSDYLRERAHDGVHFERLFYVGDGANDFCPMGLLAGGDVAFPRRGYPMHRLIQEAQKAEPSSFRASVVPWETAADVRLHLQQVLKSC
HNF4A DNA FP: change in binding of human HNF4 alpha to DNA; P41235; HNF4a-FITC DNA binding, fluorescence polarization, 1 h; activity change, % at 10 µM; 360,000 tested, 0.3% active; AID 1224865; in the data active = activity change above about 30%, passing the limit was not always enough
Fh CTSL1 inh: blocks F. hepatica cathepsin L1 in PFM18AAP counter-screen; recombinant F. hepatica cathepsin L1, Z-Leu-Arg-MCA fluorescence; inhibition, % at 5.96 µM; 300,000 tested, 0.49% active;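 active = inhibition above the mean of all tested compounds plus 3 SD, set per screening campaign, cut at about 17% in these data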;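 note: 0% = plate median of test compound wells and 100% = 1 µM Z-Phe-Ala-diazomethylketone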
NRP1-CendR mod: alters CendR peptide binding to human NRP-1; O14786; FAM-RPARPAR peptide binding to NRP-1, fluorescence polarization; inhibition, % at 25 µM; 360,000 tested, 0.85% active;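 active = inhibition or corrected inhibition above about 18%, plus a signal ratio from 0.5 to 1.5, limit read from the data, passing the limit was not always enough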
TPT1 inhibitor: C. albicans TPT1 enzyme inhibition | 300,000 tested, 0.81% active | inhibition, % at 5 µM | recombinant caTPT1, FP RNA substrate dephosphorylation;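 active = inhibition above the mean of all tested compounds plus 3 SD, set per screening campaign, cut at about 24% in these data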;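 note: plate controls were DMSO alone for no effect and ferristatin control at 100 nM for full effect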
Rpn11 block: blocks the human proteasome subunit Rpn11; O00487; human 26S proteasome, Ub4-pepOG fluorescence polarization; 20S core pre-blocked with epoxomicin; inhibition, % at 20 µM; 360,000 tested, 0.59% active;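 active = inhibition at 20 µM, scaled to each plate's controls, above about 33%, limit read from the data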
Target sequence (O00487 whole entry, looked up): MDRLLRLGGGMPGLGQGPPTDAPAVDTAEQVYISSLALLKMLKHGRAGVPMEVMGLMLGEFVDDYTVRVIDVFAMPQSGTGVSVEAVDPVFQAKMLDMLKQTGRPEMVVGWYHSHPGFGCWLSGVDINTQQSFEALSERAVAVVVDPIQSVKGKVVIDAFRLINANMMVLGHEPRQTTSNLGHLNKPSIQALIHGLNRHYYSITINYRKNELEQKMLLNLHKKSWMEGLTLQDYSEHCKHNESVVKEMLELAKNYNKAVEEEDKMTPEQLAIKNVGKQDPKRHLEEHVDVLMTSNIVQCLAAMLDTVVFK
Active calls of the source: *. Compounds with a hit are over-represented: about 3.3% of the library has one in this group of screens.

`CCOC(=O)CNC(=O)C1CCCN(c2ncccn2)C1` (centres undefined) gave PHOSPHO1 block -9, HNF4A DNA FP -2, Fh CTSL1 inh -13, NRP1-CendR mod -6, TPT1 inhibitor 0 and Rpn11 block 3.
Screening O=[N+]([O-])c1cccc(-c2ccc(/C=N/Nc3nc(N4CCCCC4)nc(N4CCCCC4)n3)o2)c1 returned PHOSPHO1 block -12, HNF4A DNA FP 1, Fh CTSL1 inh 0, NRP1-CendR mod -2, TPT1 inhibitor -1 and Rpn11 block 7.
`CCCOC(=O)/C(C(N)=NCc1ccccc1)=C(\O)OCCC` gave PHOSPHO1 block 39, HNF4A DNA FP 2, Fh CTSL1 inh 5, NRP1-CendR mod 2, TPT1 inhibitor 4 and Rpn11 block 0.
For COc1cc(C(=O)OCCCOC(=O)c2cc(OC)c(OC)c(OC)c2)cc(OC)c1OC the results were PHOSPHO1 block 53, HNF4A DNA FP 2, Fh CTSL1 inh -3, NRP1-CendR mod 22*, TPT1 inhibitor 2 and Rpn11 block 2.
`O=C(NCCc1ccccc1)c1ccc2c(c1)S(=O)(=O)N=C1CCCCCN12` gave HNF4A DNA FP -11, NRP1-CendR mod -8 and Rpn11 block 7.
For COc1cccc(NC(=O)C2C3C=CC4(O3)C2C(=O)N(CCCN2CCCCC2)C4C(=O)NC2CCCCC2)c1 (centres undefined) the results were PHOSPHO1 block 4, HNF4A DNA FP -2, Fh CTSL1 inh 4, NRP1-CendR mod 4, TPT1 inhibitor -1 and Rpn11 block -4.
Screening c1ccc(CN=C(NCc2ccccc2)NCc2ccccc2)cc1 returned HNF4A DNA FP 3, NRP1-CendR mod 13 and Rpn11 block -8.
Cc1ccc(NC2=C/C(=N\S(=O)(=O)c3cccs3)c3ccccc3C2=O)c(C)c1 was read as PHOSPHO1 block 29, HNF4A DNA FP -2, Fh CTSL1 inh 88*, NRP1-CendR mod 12, TPT1 inhibitor -8 and Rpn11 block 10.
For Cc1nc(C)c(-c2csc(Nc3ccc(S(N)(=O)=O)cc3)n2)s1 the results were PHOSPHO1 block 24, HNF4A DNA FP 2, NRP1-CendR mod 8 and Rpn11 block -1.
`Cc1ccc(NC(=O)Nc2cccs2)nc1` gave PHOSPHO1 block -29, HNF4A DNA FP -5, Fh CTSL1 inh -4, NRP1-CendR mod 25*, TPT1 inhibitor -2 and Rpn11 block 4.
`Cc1ccc(-c2ccnc(=S)[nH]2)cc1` gave PHOSPHO1 block 90*, HNF4A DNA FP 1, Fh CTSL1 inh -6, NRP1-CendR mod -2, TPT1 inhibitor -1 and Rpn11 block 1.
Screening CCOC(=O)c1cnc2nc(NCc3ccc(OC)c(OC)c3)[nH]n2c1=O returned PHOSPHO1 block 0, HNF4A DNA FP -3, Fh CTSL1 inh 20*, NRP1-CendR mod 13, TPT1 inhibitor 0 and Rpn11 block 3.
For CN(Cc1ccc(Cl)s1)C(=O)CSc1nnc(C2CC2)n1C1CC1 the results were HNF4A DNA FP 3, NRP1-CendR mod -3 and Rpn11 block -7.
Screening CCCCN1C(=O)/C(=C/C=C2\SCCN2C)SC1=S returned PHOSPHO1 block 12, HNF4A DNA FP 203 and NRP1-CendR mod 132.
Screening COc1ccccc1NC(=O)COC(=O)c1ccc([N+](=O)[O-])s1 returned PHOSPHO1 block 4, HNF4A DNA FP 3, Fh CTSL1 inh 22*, NRP1-CendR mod -44, TPT1 inhibitor 2 and Rpn11 block -3.
Screening COC(=O)c1ccc2c(c1)C(C)(C)C(/C=C/c1ccc(O)cc1)=[N+]2C returned PHOSPHO1 block -34, HNF4A DNA FP 41*, Fh CTSL1 inh -5, NRP1-CendR mod -133 and TPT1 inhibitor 20.
`COC(/C=C/Nc1ccc(Br)cc1)=C(C#N)C#N` gave PHOSPHO1 block 8, HNF4A DNA FP 1, Fh CTSL1 inh 0, NRP1-CendR mod 7, TPT1 inhibitor 2 and Rpn11 block 3.
Screening N#C/C(C(=O)NCc1ccco1)=C1/SC(Cc2ccc(F)cc2)C(=O)N1c1ccccc1 (centres undefined) returned PHOSPHO1 block 7, HNF4A DNA FP 2, Fh CTSL1 inh 1, NRP1-CendR mod -6, TPT1 inhibitor 7 and Rpn11 block 8.
For COc1ccc(N(C)S(=O)(=O)c2cccc(C(=O)OCC(=O)N3CC(C)CC(C)C3)c2)cc1 (centres undefined) the results were HNF4A DNA FP 1, NRP1-CendR mod 9 and Rpn11 block -2.
Screening Cc1ccc2cc(CN(c3ccccc3C)S(=O)(=O)c3ccccc3)c(=O)[nH]c2c1 returned PHOSPHO1 block 2, HNF4A DNA FP 4, Fh CTSL1 inh 0, NRP1-CendR mod 25*, TPT1 inhibitor 3 and Rpn11 block 2.
Screening C=CCS/C(N)=N\N=C\c1c(O)ccc2ccccc12 returned PHOSPHO1 block 8, HNF4A DNA FP 3, Fh CTSL1 inh 22*, NRP1-CendR mod 1, TPT1 inhibitor -1 and Rpn11 block 10.
`C=CCSc1nc(-c2ccc(OC)cc2)c(C#N)c(=O)n1CC=C` gave PHOSPHO1 block 60*, HNF4A DNA FP -1, NRP1-CendR mod -2 and Rpn11 block 4.
OCC1OC(n2cnc3c(/C=C(\O)c4ccccc4)ncnc32)C(O)C1O (centres undefined) was read as HNF4A DNA FP -1, NRP1-CendR mod 22* and Rpn11 block 0.
CCOC(=O)C1CCN(Cc2nc3ccc([N+](=O)[O-])cc3c(=O)n2-c2ccc(OC)cc2OC)CC1 was read as PHOSPHO1 block 33, HNF4A DNA FP -2, Fh CTSL1 inh -1, NRP1-CendR mod -16, TPT1 inhibitor -3 and Rpn11 block 2.
COc1ccc(/C(O)=C2/C(=O)C(=O)N(CCCC(=O)O)C2c2ccc(OC)c(OC)c2)cc1 (centres undefined) was read as PHOSPHO1 block 29, HNF4A DNA FP -1, Fh CTSL1 inh -2, NRP1-CendR mod -6, TPT1 inhibitor -11 and Rpn11 block -1.
Screening N#CC1=C2SCN(Cc3ccco3)CN2C(=O)CC1c1c(F)cccc1Cl (centres undefined) returned PHOSPHO1 block 79*, HNF4A DNA FP 5, Fh CTSL1 inh -1, NRP1-CendR mod 1, TPT1 inhibitor 4 and Rpn11 block 7.
Screening COc1ccccc1C=NNc1nc(C)cc(=O)[nH]1 returned HNF4A DNA FP -3, NRP1-CendR mod 5 and Rpn11 block 1.
`Cc1ccc(C2(c3noc(CN(C)CCCN4CCOCC4)n3)CCCC2)cc1` gave PHOSPHO1 block 30, Fh CTSL1 inh 0 and TPT1 inhibitor 1.
`CCOC(=O)c1c(=O)n(O)c2ccc(C)cc2[n+]1[O-]` gave PHOSPHO1 block 68*, HNF4A DNA FP -3, Fh CTSL1 inh 1, NRP1-CendR mod 7, TPT1 inhibitor -5 and Rpn11 block -8.
`O=S(=O)(c1ccccc1)c1cnc(-c2cccnc2)nc1-c1ccc(Cl)c(Cl)c1` gave PHOSPHO1 block -7, HNF4A DNA FP -5, Fh CTSL1 inh 0, NRP1-CendR mod 20*, TPT1 inhibitor -1 and Rpn11 block -1.
